Assay [1] is described as follows: A CellTox Green Cytotoxicity Assay to monitor cytotoxicity in HEK293 cells - 32 hour (AID 1224881). Further: nearly all actives have a fitted effect of over 40% in size. An outline of the steps:
(§1)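 Homogeneous no-lysis format: HEK293 cell suspension mixed with CellTox Green reagent, seeded, incubated 5 h at 37 C/5% CO2, then dosed by pintool with compound in DMSO.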

Assay [2] in a line: A CellTox Green Cytotoxicity Assay to monitor cytotoxicity in HepG2 cells - 0 hour (AID 1224882). Further: nearly all actives have a fitted effect of over 35% in size. An outline of the steps: (§2)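 Fluorescent DNA-binding dye, 600 HepG2 cells/well, 5 h preincubation then compound in DMSO; same plates read at 0–40 h, 37 C.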
Assay [3] in a line: A CellTox Green Cytotoxicity Assay to monitor cytotoxicity in HepG2 cells - 32 hour (AID 1224883). Further: nearly all actives have a fitted effect of over 50% in size. An outline of the steps: as §2
Assay [4] is described as follows: A CellTox Green Cytotoxicity Assay to monitor cytotoxicity in HEK293 cells - 8 hour (AID 1224884). Further: nearly all actives have a fitted effect of over 35% in size. Put shortly:
as §1

The nature of assay [5]: qHTS RealTime-Glo MT Cell Viability Assay in HepG2 cells - 16 hour (AID 1224885). Further: nearly all actives have a fitted effect of over 50% in size. An outline of the steps:
(§3)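 Compound treatment began 5 h after plating HepG2 cells (600/well) with NanoLuc luciferase and prosubstrate. Plates stayed at 37 C for 40 h; luminescence was captured at six time points, 0 h through 40 h.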
On the technique in general: Quantitative high-throughput screening tests each substance at several concentrations.

Assay [6] in a line: qHTS RealTime-Glo MT Cell Viability Assay in HEK293 cells - 8 hour (AID 1224887). Further: top concentration of the series differs between compounds; nearly all actives have a fitted effect of over 50% in size. Put shortly:
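Measured as luminescence from the same continuously cultured HEK293 wells at successive time points (0, 8, 16, 24, 32, 40 h) after compound addition. Reagent present from seeding; dosing at 5 h; incubation 37 C.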

Assay [7] can be described thus: A CellTox Green Cytotoxicity Assay to monitor cytotoxicity in HEK293 cells - 16 hour (AID 1224888). Further: nearly all actives have a fitted effect of over 35% in size. An outline of the steps:
as §1

Assay [8] can be described thus: qHTS RealTime-Glo MT Cell Viability Assay in HepG2 cells - 0 hour (AID 1224889). Further: nearly all actives have a fitted effect of over 50% in size. Put shortly:
as §3

Assay [9] is described as follows: A CellTox Green Cytotoxicity Assay to monitor cytotoxicity in HepG2 cells - 8 hour (AID 1224890). Further: nearly all actives have a fitted effect of over 45% in size. An outline of the steps: as §2
A short description of assay [10]: qHTS assay to identify small molecule antagonists of the estrogen receptor alpha (ER-alpha) signaling pathway using the BG1 cell line in the presence of 0.1 nM 17-beta-estradiol - cell viability counter screen (AID 1259241). Further: nearly all actives have a fitted effect of over 40% in size. Put shortly:
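VM7Luc4E2, 4,000 cells/well, phenol red-free medium + 10% charcoal-stripped FBS; 24 hr plating; cpd + 0.1 nM E2 final, 22 hr 37C/5% CO2; CellTiter-Fluor 30 min, fluorescence.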

Assay [11] is described as follows: qHTS assay to identify small molecule antagonists of the androgen receptor (AR) signaling pathway using the MDA cell line in the presence of 0.5 nM R1881 - cell viability counter screen (AID 1259242). Further: nearly all actives have a fitted effect of over 45% in size. Put shortly: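 Human breast carcinoma MDA-kb2 cells, cultured without CO2, receive compounds alongside 0.5 nM (final) R1881 agonist. After 16 hr at 37C, viability is taken as live-cell protease signal.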

Assay [12] concerns the target Estrogen receptor (Homo sapiens) (UniProt P03372). The assay can be described thus: qHTS assay to identify small molecule antagonists of the estrogen receptor alpha (ER-alpha) signaling pathway using the BG1 cell line in the presence of 0.1 nM 17-beta-estradiol (AID 1259244). Further: nearly all actives have a fitted effect of over 50% in size. An outline of the steps:
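Seeding of stripped-serum-adapted VM7Luc4E2 cells, 24 h attachment, compound transfer, then 0.1 nM final 17beta-estradiol; after 22 h incubation, ONE-Glo reagent and luminescence reading.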

Assay [13] can be described thus: qHTS assay to identify small molecule HDAC inhibitors (AID 1259364).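 Further: wild-type HCT-116 cells with endogenous class I/II HDAC activity; top concentration of the series differs between compounds; nearly all actives have a fitted effect of over 45% in size.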 An outline of the steps: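 After a 2 hr compound incubation (37C, 5% CO2), HCT-116 cells seeded at 1,500/well the day before received HDAC-Glo reagent; signal read as luminescence after 30 min at room temperature.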
A short description of assay [14]: qHTS assay to identify small molecule HDAC inhibitors - cell viability counter screen (AID 1259365). Put shortly:
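Luminescence from CellTiter-Glo, developed 30min at room temperature, reports viability of wild-type HCT-116 cells treated 2hr with compounds at 37 C and 5% CO2 after overnight plating.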

The nature of assay [15]: qHTS assay to identify small molecule agonists of the sonic hedgehog signaling (Shh) pathway - cell viability counter screen (AID 1259366). Further: nearly all actives have a fitted effect of over 50% in size. An outline of the steps: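 Cytotoxicity counter screen run in the same wells as the Shh reporter assay. NIH/3T3 cells carrying a Gli1 response element–driven luciferase were treated with DMSO-dissolved compounds for 24hr, and live-cell protease activity was measured with CellTiter-Fluor.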

Assay [16] is described as follows: qHTS assay to identify small molecule antagonists of the sonic hedgehog signaling (Shh) pathway - cell viability counter screen (AID 1259367). Further: nearly all actives have a fitted effect of over 55% in size. An outline of the steps: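 Viability was read by CellTiter-Fluor fluorescence in the same wells, reagent added 23 hr into compound treatment and incubated 1 hr at 37C. The 3T3 Gli1-Luc reporter cells (2,000/well) received conditioned medium after compound and ran 24 hr.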

Assay [17] can be described thus: qHTS assay to identify small molecule agonists of the sonic hedgehog signaling (Shh) pathway (AID 1259368; calls by dose curve;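 further: NIH/3T3-derived 3T3Gli1-Luc cells carrying a stable Gli1-driven firefly luciferase reporter; series mostly up to about 92 µM; nearly all actives have a fitted effect of over 15% in size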). Put shortly:
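Stable NIH/3T3 Gli1-Luc reporter clone; 24 hr cpd exposure after a 4 hr settling period; luminescence endpoint.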

Assay [18] is described as follows: qHTS RealTime-Glo MT Cell Viability Assay in HEK293 cells - 24 hour (AID 1224886). Put shortly:
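Quantitative high-throughput screen of the Tox21 10K library in HEK293: cells and RealTime-Glo reagents plated together, compound added at 5 h, luminescence monitored through 40 h at 37 C.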

Assay [19] has as its target Androgen receptor (Homo sapiens) (UniProt P10275). The assay can be described thus: qHTS assay to identify small molecule antagonists of the androgen receptor (AR) signaling pathway using the MDA cell line in the presence of 0.5 nM R1881 (AID 1259243). Further: nearly all actives have a fitted effect of over 50% in size. Further: potency means the concentration at half of the fitted maximal effect. Put shortly: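 Cells: MDA-kb2 (MMTV-luc). Stimulus: 0.5 nM R1881. Time: 16 hr, 37C, no CO2. Detection: ONE-Glo luminescence after 30 min at RT.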

Assay [20] is described as follows: qHTS assay to identify small molecule phospholipidosis (PLD) inducers (AID 1259344; active means well fitted curve in the direction sought with a large enough effect; an effect the other way counts as inactive or inconclusive). Put shortly: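 Phospholipid accumulation was scored by imaging: fixed, Hoechst-counterstained HepG2 cells stained with LipidTOX Red after 24 h compound exposure at 37 C. Read-outs were pit count and pit intensity per well or per cell, with amiodarone and DMSO controls.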

The record followed here is PubChem BioAssay (Tox21).

Records with an inconclusive call do not appear. Active and inactive are the calls of the source. Unless noted, the call rests on the fitted dose curve; in most records, active means well fitted curve in the direction sought with a large enough effect in the repeat runs; inconclusive means weak or mixed curves; inactive means no such curve, though single readings can be large; an effect the other way counts as inactive or inconclusive.

Estrogen receptor (Homo sapiens), sequence (P03372 whole entry, looked up): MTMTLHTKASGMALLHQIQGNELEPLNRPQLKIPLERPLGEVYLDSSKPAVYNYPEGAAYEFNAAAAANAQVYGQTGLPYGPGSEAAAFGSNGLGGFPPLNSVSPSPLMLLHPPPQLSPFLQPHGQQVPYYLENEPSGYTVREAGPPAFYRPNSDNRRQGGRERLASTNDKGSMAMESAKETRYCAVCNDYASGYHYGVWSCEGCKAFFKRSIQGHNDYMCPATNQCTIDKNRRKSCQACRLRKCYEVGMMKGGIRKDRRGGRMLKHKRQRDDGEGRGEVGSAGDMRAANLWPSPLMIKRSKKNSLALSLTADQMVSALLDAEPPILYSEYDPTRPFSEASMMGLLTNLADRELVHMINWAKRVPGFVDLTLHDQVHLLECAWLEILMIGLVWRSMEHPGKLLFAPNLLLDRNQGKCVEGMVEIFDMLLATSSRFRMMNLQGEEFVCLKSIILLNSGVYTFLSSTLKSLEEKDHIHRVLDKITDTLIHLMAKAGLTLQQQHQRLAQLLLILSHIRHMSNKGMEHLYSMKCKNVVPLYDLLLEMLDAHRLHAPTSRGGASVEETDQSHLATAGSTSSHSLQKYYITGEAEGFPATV
Androgen receptor (Homo sapiens), sequence (P10275 whole entry, looked up): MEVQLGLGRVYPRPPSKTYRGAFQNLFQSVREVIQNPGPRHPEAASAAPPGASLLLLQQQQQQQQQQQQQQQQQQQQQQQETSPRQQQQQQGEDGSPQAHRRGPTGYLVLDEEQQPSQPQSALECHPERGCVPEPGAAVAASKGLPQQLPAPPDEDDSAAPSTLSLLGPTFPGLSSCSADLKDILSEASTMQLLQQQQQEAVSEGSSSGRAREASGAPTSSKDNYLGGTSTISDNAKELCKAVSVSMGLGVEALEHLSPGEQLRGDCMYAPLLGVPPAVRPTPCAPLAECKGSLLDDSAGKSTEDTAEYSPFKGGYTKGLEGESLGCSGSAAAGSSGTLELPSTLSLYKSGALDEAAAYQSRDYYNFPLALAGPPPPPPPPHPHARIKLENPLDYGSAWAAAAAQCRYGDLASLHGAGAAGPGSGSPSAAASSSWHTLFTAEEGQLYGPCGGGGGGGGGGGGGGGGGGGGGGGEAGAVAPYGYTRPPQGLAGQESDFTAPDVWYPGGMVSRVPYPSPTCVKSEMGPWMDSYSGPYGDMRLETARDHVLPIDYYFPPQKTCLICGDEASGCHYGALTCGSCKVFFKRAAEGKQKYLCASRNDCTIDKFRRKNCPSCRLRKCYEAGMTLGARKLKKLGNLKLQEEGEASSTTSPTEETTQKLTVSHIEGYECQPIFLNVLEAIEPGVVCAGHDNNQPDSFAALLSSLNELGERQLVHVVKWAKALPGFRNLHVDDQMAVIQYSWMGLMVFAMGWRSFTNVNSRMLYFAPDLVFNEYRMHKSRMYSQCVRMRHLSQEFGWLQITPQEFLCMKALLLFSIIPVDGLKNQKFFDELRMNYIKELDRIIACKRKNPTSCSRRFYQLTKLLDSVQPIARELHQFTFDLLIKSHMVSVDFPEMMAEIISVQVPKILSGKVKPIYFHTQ

Take `CCN(CC)c1nc(C)cc(OP(=S)(OC)OC)n1`: the Potency entry in assay [1], in assay [3], in assay [4], in assay [5], in assay [6] and in assay [7] was “inactive” each time. The Potency entry in [8], in assay [9], in assay [12], in assay [13], in assay [15] and in assay [16] was “inactive” throughout. Also, the compound was classed as inactive in assay [2], in [10], in assay [11], in assay [14] and in assay [17].
For `C[N+](=O)[O-]`, the Potency entry in assay [1], in assay [3], in [4], in assay [5], in [6] and in [7] was “inactive” in each case. Also, the Potency result in assay [8], in assay [9], in assay [12], in assay [13], in assay [15] and in assay [16] was “inactive” throughout. The outcome in [2], in assay [11], in [14] and in assay [17] was inactive.
Consider `CC1=NNC(=O)N(/N=C/c2cccnc2)C1`, for which the Potency result in [1], in assay [3], in [4], in [18], in [6] and in assay [7] was “inactive” throughout. The Potency entry in [8], in assay [9], in assay [13], in assay [15] and in [16] was “inactive” each time. Moreover, the compound was classed as inactive in assay [2], in [10], in assay [11], in [14] and in assay [17].
Take `CCC(C)(C)c1cc(-n2nc3ccccc3n2)c(O)c(C(C)(C)CC)c1`: the Potency result in assay [1], in assay [3], in assay [4], in [5], in assay [7] and in assay [8] was “inactive” throughout. Moreover, the Potency entry in assay [9], in assay [13], in assay [15] and in assay [16] was “inactive” each time. The call in assay [2], in assay [11], in assay [14] and in assay [17] was inactive. Also, the Potency in [19] is 39.2 µM (active).
As for `CC1(C)COP(Oc2ccccc2)OC1`, the Potency entry in assay [1], in assay [3], in assay [4], in assay [5], in assay [6] and in [7] was “inactive” in each case. Besides, the Potency entry in assay [8], in assay [9], in assay [19], in assay [13], in assay [15] and in assay [16] was “inactive” throughout. Besides, the outcome in assay [2], in assay [10], in [11], in assay [14] and in assay [17] was inactive.
For the compound `NC(=O)O`, the Potency result in assay [1], in assay [3], in assay [4], in assay [5], in assay [6] and in assay [7] was “inactive” in each case. The Potency result in assay [8], in [9], in [12], in assay [13], in [15] and in [16] was “inactive” each time. In addition, the outcome in assay [2], in assay [10], in assay [11], in assay [14] and in assay [17] was inactive.
`COc1ccc2c(c1OC)CN1CCc3cc4c(cc3C1C2)OCO4` (configuration not stated): the Potency result in [1], in [3], in assay [4], in assay [5], in assay [6] and in [7] was “inactive” throughout. In addition, the Potency entry in assay [8], in assay [9], in assay [13], in assay [15] and in [16] was “inactive” each time. Besides, the result in [2], in [10], in [11], in assay [20], in assay [14] and in assay [17] was inactive. Also, in assay [19], the Potency was 26.6 µM (active).
On to `CCOP(=S)(OCC)Oc1ncn(-c2ccccc2)n1`, for which the Potency entry in [1], in [3], in [4], in assay [5], in assay [6] and in assay [7] was “inactive” throughout. The Potency result in assay [8], in assay [9], in assay [19], in [12], in [13] and in [15] was “inactive” each time. In addition, the compound was called inactive in [2], in assay [10], in [11], in assay [14] and in assay [17].
Consider `O=C(O)c1cccc(Cl)c1`, for which the Potency result in [1], in assay [3], in assay [4], in assay [5], in [6] and in [7] was “inactive” throughout. Besides, the Potency entry in assay [8], in [9], in [12], in assay [13], in assay [15] and in assay [16] was “inactive” throughout. Moreover, the compound was called inactive in assay [2], in [10], in assay [11], in [14] and in [17].
For the compound `CC(C)(C)OC(=O)c1ncn2c1[C@@H]1CCCN1C(=O)c1c(Br)cccc1-2`, the Potency entry in [1], in assay [3], in assay [4], in assay [5], in assay [6] and in assay [7] was “inactive” in each case. Moreover, the Potency entry in assay [8], in assay [9], in assay [13], in assay [15] and in assay [16] was “inactive” each time. In addition, the outcome in [2], in assay [10], in [11], in assay [20], in assay [14] and in assay [17] was inactive.
Turning to `O=C(O)c1ccc2[nH]cc(CCCCN3CC=C(c4ccccc4)CC3)c2c1`, the Potency result in [1], in assay [3], in assay [4], in [18], in assay [6] and in assay [7] was “inactive” throughout. Further, the Potency entry in assay [8], in assay [9], in assay [19], in assay [12], in assay [13] and in assay [15] was “inactive” each time. Besides, in assay [16], the Potency entry was “inactive”. The compound was classed as inactive in [2], in assay [10], in [11], in assay [20], in assay [14] and in assay [17].
For `CCC/C(=N\OCC)C1=C(O)CC(CC(C)SCC)CC1=O` (configuration not stated), the Potency result in assay [1], in assay [3], in assay [4], in assay [5], in assay [6] and in assay [7] was “inactive” throughout. Besides, the Potency entry in assay [8], in [9], in [12], in assay [13] and in [15] was “inactive” throughout. In addition, the result in assay [2], in assay [10], in [11], in assay [14] and in assay [17] was inactive.
For `Nc1cc2c3c(c1)C(c1ccccc1)=N[C@@H](NC(=O)c1cccnc1)C(=O)N3CC2`, the Potency result in assay [1], in assay [3], in assay [4], in assay [18], in assay [6] and in [7] was “inactive” throughout. The Potency entry in assay [8], in assay [9], in assay [12], in assay [13] and in assay [15] was “inactive” in each case. For the same compound, the call in [2], in assay [10], in assay [11], in [14] and in assay [17] was inactive.
As for `CCC(C)n1c(=O)[nH]c(C)c(Br)c1=O` (configuration not stated), the Potency result in [1], in [3], in [4], in assay [5], in assay [6] and in assay [7] was “inactive” in each case. Further, the Potency result in [8], in [9], in [12], in assay [13] and in assay [15] was “inactive” each time. The compound was classed as inactive in assay [2], in assay [10], in assay [11], in assay [14] and in assay [17].
Take `Cc1ncc(CNC(=O)N(CCCl)N=O)c(N)n1`: the Potency entry in assay [1], in assay [3], in [4], in assay [18], in assay [6] and in assay [7] was “inactive” throughout. The Potency result in assay [8], in [9], in assay [12], in [13], in assay [15] and in [16] was “inactive” in each case. The call in assay [2], in [10], in assay [11], in assay [20], in [14] and in assay [17] was inactive.
